# In the library only some 7.5% were active in any assay of this set; here they are far more common.
# HCMV antiviral: blocks human cytomegalovirus replication. activity change, negative = inhibition, % at 57.5 µM. 4.5% of 410,000 active. AID 1259415. HFF cells, HCMV-luciferase reporter, 72 h; stronger effect = lower value; in the data active = activity change below about -60%; inconclusive = no clear call, values can overlap the other calls; inactive = above about -39%
#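 Two-dose cell screen: HFF monolayers treated with compounds and infected with luciferase-expressing HCMV at 1 PFU/cell, 72 h at 37C, then lysed for luciferase measurement.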
# FMDV antiviral: blocks foot and mouth disease virus; FMDV antiviral cell-based qHTS; Potency, µM (top dose mostly 57.9 µM), without a hit: at the highest dose activity change, negative = inhibition, hits mostly inhibitors; AID 1159524; 1.2% of 410,000 active; calls by dose curve; tested in HEK293T cells; note: read-out not given here; potency is the fitted concentration of half-maximal effect; nearly all actives have a fitted effect of over 45% in size
# Vaccinia mCherry: vaccinia inhibition (mCherry reporter); Vaccinia virus mCherry reporter infection, fluorescence; Potency, µM (series often up to 36.5 µM), for the others: at the highest dose activity change, negative = inhibition, usual class: inhibitors; 0.63% of 310,000 active; AID 720579; calls by dose curve; tested in A549 cells; note: potency is the fitted concentration of half-maximal effect; nearly all actives have a fitted effect of over 35% in size
# VACV Venus inh: vaccinia inhibition (Venus reporter); Vaccinia virus Venus reporter expression, fluorescence; Potency, µM (series often up to 36.5 µM), for the others: top-dose activity change, negative = inhibition, usual class: inhibitors; 0.46% of 330,000 active; calls by dose curve; tested in A549 cells; note: potency is the fitted concentration of half-maximal effect; nearly all actives have a fitted effect of over 30% in size
# Giardia FBPA inh: blocks Giardia fructose-bisphosphate aldolase activity; A8B2U2; purified Giardia FBPA; Potency, µM (highest dose often 59.6 µM), without a hit: at the highest dose activity, negative = inhibition, usual class: inhibitors; 0.71% of 290,000 active; note: potency is the fitted concentration of half-maximal effect; nearly all actives have a fitted effect of over 55% in size
# Target sequence (A8B2U2 whole entry, looked up): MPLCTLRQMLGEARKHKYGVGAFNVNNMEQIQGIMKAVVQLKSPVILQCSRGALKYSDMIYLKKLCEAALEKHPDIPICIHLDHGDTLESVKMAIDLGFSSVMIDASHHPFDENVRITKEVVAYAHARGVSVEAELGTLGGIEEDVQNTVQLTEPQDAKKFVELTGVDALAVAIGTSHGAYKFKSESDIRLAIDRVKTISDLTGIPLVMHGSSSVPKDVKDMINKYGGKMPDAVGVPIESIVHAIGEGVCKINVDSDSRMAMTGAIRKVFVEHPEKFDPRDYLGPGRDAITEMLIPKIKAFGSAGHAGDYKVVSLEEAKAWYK
#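 Giardia FBPA (40 nM reagent) was preincubated 10 min at RT with compound (up to 57.5 uM final), then substrate plus GAPDH/TPI/NAD/arsenate coupling system with diaphorase/resazurin was added; resorufin fluorescence (525/598 nm) was read after 20 min.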
# HCV inh: blocks hepatitis C virus. Huh7.5.1 HCVcc-Cre infection, luciferase reporter, 44 h. Potency, µM (titrated, usually from 41.8 µM), for the others: top-dose activity change, negative = inhibition, hits mostly inhibitors. 3.4% of 340,000 active. AID 651820; note: potency is the fitted concentration of half-maximal effect
#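 Cells (1,000/well) were plated 4 h before compound, then infected with HCVcc-Cre virus (~0.5 moi). After 44 h further culture, infection was read as luciferase luminescence following a 15 min substrate incubation at room temperature.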
# An asterisk follows results filed as active; i = inactive; ? = inconclusive; nt = no result shown; [ ] = remark or other dose. Unless noted, calls come from the whole dose curve; as a rule, active = well fitted curve in the direction sought with a large enough effect; inconclusive = small, poorly fitted or top-dose-only effect, or another doubt; inactive = no such curve, though single readings can be large; an effect the other way counts as inactive or inconclusive. % is set by controls: 0 for no effect and ±100 for the full control effect.
SMILES,HCMV antiviral,FMDV antiviral,Vaccinia mCherry,VACV Venus inh,Giardia FBPA inh,HCV inh
COc1ccc(C(=O)O)cc1NC(=S)NC(=O)C(c1ccccc1)c1ccccc1,-33,-21%,i,-9%,17%,20%
CCc1ccc(Nc2cc(C(=O)NCCCN3CCOCC3)c3ccccc3n2)cc1,?,-24%,?,-25%,6%,?
COc1ccc(OCCNc2cc(Cl)ccc2[N+](=O)[O-])cc1,-65*,nt,-11%,-8%,-15%,?
O=C(CNC(=O)c1cccc(Br)c1)N/N=C/c1ccc2c(c1)OCO2,-74*,38%,-8%,6%,6%,4%
O=[N+]([O-])c1c(Nc2ccccc2O)cc(Cl)c2nonc12,-97*,10µM*,-24%,?,-7%,11µM*
CCOC(=O)C1CCN(c2cc3c(cc2NC(=O)c2ccccc2Cl)n(C)c(=O)n3C)CC1,10,-29%,-1%[7.34 µM],-10%[7.34 µM],nt,?
COc1cc(C(=O)N/N=C(\C)c2ccccn2)cc(OC)c1OC,-88*,-13%,?,?,nt,-25%
O=C(CSc1nnc(-c2cccnc2)n1Cc1ccco1)Nc1nc(-c2ccc(F)cc2)cs1,-74*,20µM*,nt,nt,6%,25µM*
Cc1ccc(-n2ncc3c2ncn2c(C)nnc32)cc1C,-67*,nt,i,0%,-2%,1%
CCN1C(=O)CC(c2ccccc2)N(C2CCCC2)c2nc(Nc3ccc(C(=O)NC4CCN(C)CC4)cc3OC)ncc21 (centres undefined),nt,-21%,-25%,?,nt,8.9µM*
CC[N+](C)(C)c1ccc(/C=C/c2ccnc3ccccc23)cc1,nt,nt,i,i,nt,nt
CCc1cccc(C)c1NC(=O)Cn1nc(C)c2nn(-c3ccc(Cl)cc3)c(C)c2c1=O,-62*,-24%,?,-21%,nt,nt
CN(C)c1ccc(NS(=O)(=O)c2ccc(-c3csnn3)cc2)cc1,-65*,6%,?,-12%,-8%,?
CCOC(=O)/C=C/C(=O)Nc1cc(S(=O)(=O)Nc2ccc(OC)cc2)ccc1N1CCOCC1,-29,32µM*,?,-32%,nt,?
COC(=O)CNC(=O)CSc1nc2sc(-c3ccccc3)cc2c(=O)n1-c1ccccc1,-20,-20%,nt,nt,nt,-3%
Cc1nc2ccc(S(=O)(=O)NCC(=O)Nc3ccc(F)cc3F)cc2s1,33,8%,-8%,-2%,nt,nt
CCOC(=O)N1CCC(NC(=O)CSCc2nc(-c3ccccc3Cl)oc2C)CC1,-22,-22%,?,?,nt,-28%
CNC(=O)Nc1ccccc1F,10,-18%,-9%,-8%,4%,21%
COc1ccc(N2CCN(c3c4c(nc5nncn35)CCC4)CC2)cc1,-70*,?,i,?,nt,nt
CCCCCc1ccc(OCCOCCn2c[n+](C)c3ccccc32)c(CCCCC)c1,nt,25µM*,16µM*,11µM*,3%,10µM*
COC(=O)C1=C(C)N(Cc2ccco2)C(=O)N[C@H]1c1ccc(Br)cc1,nt,nt,nt,nt,0%,1%[8.37 µM]
CCS(=O)(=O)N1Cc2ccccc2CC1C(=O)Nc1nnc(SCc2ccc(C#N)cc2)s1 (centres undefined),-66*,-28%,-2%,-20%,17%,-12%
O=C(NNc1nc(-c2ccc(Br)cc2)cs1)c1ccco1,-10,50%,nt,nt,5%,?
Cc1csc(NC(=O)c2cc3c(s2)-c2ccccc2OC3)n1,18,-7%,-22%,?,1%,11µM*
C=CCc1cc(C)ccc1OCCn1ccnc1,4,2%,-17%,-12%,-19%,-21%
Cc1ccc(NC(=O)C2CCN(S(=O)(=O)c3ccc4c(c3)NC(=O)C(C)S4)CC2)cc1C (centres undefined),-62*,?,-5%,-26%,nt,?
C=CCN(c1ccccc1)S(=O)(=O)c1ccc2c(c1)NC(=O)C(C)S2 (centres undefined),3,-25%,nt,nt,nt,-22%
